{
  "source": "the supplement of paper PMC9262897",
  "about": "“Low-cost anti-mycobacterial drug discovery using engineered E. coli” (Nature Communications, 2022)",
  "note": "Where a name gives a salt, the structure may show the parent alone. ± gives the standard deviation of the averaged measurements.",
  "data": [
    {"tested_on": "E. coli TESEC Mtb Alr", "assay": "growth (OD600 after 10 h); higher = more growth (less inhibition)", "details": "arabinose 100 nM; compound 0.1 mM; raw OD600 reference: median of DMSO wells 0.413, cell-free background 0.052", "experimental": "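TESEC Mtb Alr E. coli (ΔaraC ΔtolC ΔentC Δalr ΔdadX, arabinose-inducible Mtb Alr) or the Alr+ wild-type control strain, grown in defined M9-fructose medium without D-alanine in 96-well plates with Prestwick library compounds at 0.1 mM and 1% DMSO. Low Alr induction is 0.1 µM arabinose and high induction is 10 mM arabinose.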", "values": [
      {"molecule": "CC(C)NCC(O)c1cc(O)cc(O)c1", "note": "(stereo not drawn) [Metaproterenol sulfate, orciprenaline sulfate]", "growth": "0.411 ± 0.011"},
      {"molecule": "CN(CCOc1ccc(NS(C)(=O)=O)cc1)CCc1ccc(NS(C)(=O)=O)cc1", "note": "[Dofetilide]", "growth": "0.427 ± 0.0089"},
      {"molecule": "N=c1nc(N2CCCCC2)cc(N)n1O", "note": "[Minoxidil]", "growth": "0.406 ± 0.0072"},
      {"molecule": "Clc1ccccc1C(c1ccccc1)(c1ccccc1)n1ccnc1", "note": "[Clotrimazole]", "growth": "0.07627 ± 0.0006"},
      {"molecule": "CC(=O)Oc1ccccc1C(=O)Nc1ncc([N+](=O)[O-])s1", "note": "[Nitazoxanide]", "growth": "0.157 ± 0.039"},
      {"molecule": "CCOc1ccccc1OC(c1ccccc1)C1CNCCO1", "note": "(stereo not drawn) [Reboxetine mesylate]", "growth": "0.402 ± 0.015"},
      {"molecule": "NC(=O)c1cc[n+](CC2=C(C(=O)[O-])N3C(=O)[C@@H](NC(=O)[C@@H](c4ccccc4)S(=O)(=O)O)[C@H]3SC2)cc1", "note": "[Cefsulodin sodium salt]", "growth": "0.366 ± 0.012"},
      {"molecule": "CC(C)(C)NC(=O)[C@@H]1C[C@@H]2CCCC[C@@H]2CN1C[C@@H](O)[C@H](Cc1ccccc1)NC(=O)[C@H](CC(N)=O)NC(=O)c1ccc2ccccc2n1", "note": "[Saquinavir mesylate]", "growth": "0.273 ± 0.11"},
      {"molecule": "CCCCOC(=O)c1ccc(O)cc1", "note": "[Butylparaben]", "growth": "0.376 ± 0.029"},
      {"molecule": "Cc1cn[nH]c1", "note": "[Fomepizole]", "growth": "0.423 ± 0.011"},
      {"molecule": "NC1CCN(c2nc3c(cc2F)c(=O)c(C(=O)O)cn3-c2ccc(F)cc2F)C1", "note": "(stereo not drawn) [Tosufloxacin hydrochloride]", "growth": "0.05307 ± 0.00025"},
      {"molecule": "CN(C)CCN1C(=O)c2ccccc2N(C)c2ccccc21", "note": "[Dibenzepine hydrochloride]", "growth": "0.415 ± 0.0072"},
      {"molecule": "Nc1nc(NC2CC2)c2ncn([C@H]3C=C[C@@H](CO)C3)c2n1", "note": "[Abacavir Sulfate]", "growth": "0.408 ± 0.016"}
    ]}
  ]
}
